ChEMBL document CHEMBL1157539, “Thousands of chemical starting points for antimalarial lead identification” (Nature, 2010)

system: Plasmodium falciparum; test: GSK_TCMDC: Inhibition of Plasmodium falciparum 3D7 in whole red blood cells, using parasite LDH activity as an index of growth. Test compounds present at 2uM; assay type: functional

`CN(C)CCNc1ncnc2c1[nH]c1ccc(Cl)cc12` and `Fc1cccc(Cn2ncc3cc(Nc4ncnc5sc(C#Cc6ncc[nH]6)cc45)ccc32)c1` are the same in Inhibition: 100% for the first, 100% for the second.

Going from `N#CC(c1ccc(Br)cc1)c1ccc2c(C(F)(F)F)cc(C(F)(F)F)nc2n1` (centres undefined) to `Cc1cc(=NN=Cc2ccc(F)cc2)c2ccc(F)cc2[nH]1`, the Inhibition falls from 100% to 99%.

`Cc1ccc(Nc2nc(N/N=C/c3cc4c(cc3Br)OCO4)nc(Nc3ccc([N+](=O)[O-])cc3)n2)cc1C` and `Cc1ccc2nc(C)cc(N/N=C/c3cccc([N+](=O)[O-])c3)c2c1` are the same in Inhibition: 100% for the first, 100% for the second.

Compared with `COc1cccc(NC(=O)NC2CCN(c3ccnc(Nc4cc(OC)c(OC)c(OC)c4)n3)C2)c1` (centres undefined), `O=C(NC1CC1)c1ccc2cc(C(=O)N3Cc4ccccc4C(c4ccccc4)C3)ccc2c1` (centres undefined) is higher in Inhibition: 95% for the first, 97% for the second.

`Nc1nc(N)c2c(CCc3ccc(Cl)c(Cl)c3)cccc2n1` and `O=C(NCCCN1CCN(c2cccc(Cl)c2)CC1)c1ccc(-c2nc3cc(Cl)c(Cl)cc3[nH]2)c(F)c1` are the same in Inhibition: 100% for the first, 100% for the second.

`COc1ccccc1CCNc1ncc(F)c(N[C@@H](Cc2ccccc2)C(=O)NCCc2ccccc2)n1.O=C(O)C(F)(F)F` and `O=C(CCC1CCCC1)N(Cc1ccc(-c2ccc(CNCCc3ccccc3)cc2)cc1)C1CCCNC1.O=C(O)C(F)(F)F` (centres undefined) are the same in Inhibition: 90% for the first, 90% for the second.

Compared with `CS(=O)(=O)n1c(CN2CCN(c3ncc(C(F)(F)F)cc3Cl)CC2)nc2ccccc21`, `Cl.c1ccc(-c2ccc3c(Nc4ccc5[nH]ccc5c4)ccnc3c2)nc1` is higher in Inhibition: 83% for the first, 91% for the second.
